Screening data deposited in PubChem by several laboratories.
Most compounds without a hit are left out; they make up all but 28% or so of the library.
CYP2C19 activ = activators of human cytochrome P450 2C19; P33261; recombinant CYP2C19, luciferin-H EGE luminescence; active compounds read high; 0 = fully inhibited enzyme, 1 = untreated enzyme; activation factor at 5 µM; 96,000 tested, under 10 active; AID 1025;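 active = activation factor of at least 2 at 5 µM in the primary screen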;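 also: 0 = wells with 2.5 mM tranylcypromine and 1 = vehicle-only wells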
CYP2C19 inh = inhibitors of human CYP2C19; P33261; CYP2C19 Supersomes, luciferin-H EGE luminescence, 30 min; inhibition, % at 5 µM; actives 21% (n = 96,000);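 active = CYP2C19 inhibition above a set limit at 5 µM in the primary screen, cut at about 50% in these data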;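 also: plate controls were negative control wells for no effect and 2.5 mM tranylcypromine positive control for full effect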
CYP2C9 act = activators of human CYP2C9 | actives 1.4% (n = 96,000) | P11712 | recombinant CYP2C9, luciferin-H conversion, luminescence; active compounds read high; factor 1 = untreated enzyme, 0 = blocked | activation factor at 5 µM;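 active = activation factor of 2 or more for CYP2C9 at a 5 µM dose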;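 also: 0 = sulfaphenazole-blocked wells and 1 = vehicle-only wells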
CYP2C9 inh = human CYP2C9 inhibition | P11712 | CYP2C9 Supersomes, luciferin-H conversion, luminescence | inhibition, % at 5 µM | actives 20% (n = 96,000);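 active = blocking of liver enzyme CYP2C9 beyond about 50% at 5 µM, limit read from the data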
D1 allo mod = D1 dopamine receptor (human) allosteric modulation | P21728 | actives 5.9% (n = 58,000) | B-score at 10 µM | HEK293 D1, CRE-luciferase, dopamine EC30 potentiation; actives deviate in either direction | AID 641;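 active = luminescence count or its row- and column-corrected plate score outside the 99.7% band of the plate's sample wells, on either side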
DAT uptake mod = changed human dopamine transporter uptake under cocaine IC80; Q01959; actives 1.3% (n = 110,000); LLC-PK1 hDAT cells, [14C]-dopamine uptake with cocaine IC80; actives deviate in either direction; B-score at 10 µM; AID 449768;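 active = Z score or B-score, a plate-position-corrected score, falls beyond the plate's 99.7% confidence bounds, in either direction; inactive = both scores lie inside the 99.7% bounds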;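 also: scored against the spread of the other compound wells on the same plate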
Target sequence (Q01959 whole entry, looked up): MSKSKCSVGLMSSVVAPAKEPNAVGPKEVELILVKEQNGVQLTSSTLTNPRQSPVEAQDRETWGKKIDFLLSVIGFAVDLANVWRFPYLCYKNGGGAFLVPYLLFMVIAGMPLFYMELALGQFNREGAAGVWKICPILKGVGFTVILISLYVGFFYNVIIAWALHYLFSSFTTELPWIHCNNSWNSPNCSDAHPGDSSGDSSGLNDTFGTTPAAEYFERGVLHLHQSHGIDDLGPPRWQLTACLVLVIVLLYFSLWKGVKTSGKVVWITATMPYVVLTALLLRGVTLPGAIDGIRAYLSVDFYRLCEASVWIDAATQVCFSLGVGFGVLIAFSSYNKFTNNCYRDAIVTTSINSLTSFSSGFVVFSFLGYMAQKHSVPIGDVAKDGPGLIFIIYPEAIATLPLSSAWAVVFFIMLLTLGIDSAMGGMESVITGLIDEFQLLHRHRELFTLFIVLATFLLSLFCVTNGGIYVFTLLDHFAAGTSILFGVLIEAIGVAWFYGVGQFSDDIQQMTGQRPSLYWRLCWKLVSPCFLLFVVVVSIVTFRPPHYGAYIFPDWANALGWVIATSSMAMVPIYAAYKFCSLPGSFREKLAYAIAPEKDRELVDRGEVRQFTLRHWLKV
Numbers without * were called inactive; . = no result given.

SMILES	CYP2C19 activ	CYP2C19 inh	CYP2C9 act	CYP2C9 inh	D1 allo mod	DAT uptake mod
Cc1ccccc1NC1=C(C(=O)c2ccccc2)N(C)S(=O)(=O)c2ccccc21	0.4	56*	0.4	63*	.	-1.8
COC(=O)c1cc(Br)ccc1OC(=O)c1cccnc1	0.9	12	0.8	23	.	-0.084
COc1cc(C(=O)NCCCCCC(=O)O)cc(OC)c1OC	0.9	8	0.6	35	-0.31	0.86
N#CC(c1cccc(Cl)c1)c1ncc(C(F)(F)F)cc1Cl (configuration not stated)	0.1	89*	0.6	41	.	-0.63
CC1(C)Cc2c(sc3nc(SCC(=O)N4CCOCC4)nc(N)c23)CO1	1	3	1.1	-6	-0.24	-0.71
COC(=O)Nc1ccccc1C(=O)N1CCCCC1	0.6	41	1	1	-0.53	-2.7*
O=C(CN1CCOCC1)NCC12CC3CC(CC(C3)C1)C2	1	-2	1	2	1.5	-0.81
COCc1cc(C)nc(SCC(=O)c2ccc(O)c(O)c2)c1C#N	0.6	40	1.2	-19	1.3	-0.013
COc1ccccc1/C=C/C(=O)c1cc(Br)ccc1OC(=O)c1ccco1	.	.	.	.	.	2.6*
COc1ccc(CNC(=O)COC(=O)c2cc(-c3cccs3)nc3ccccc23)cc1OC	1	3	0.3	75*	.	-0.5
Cc1nc2ccc(S(=O)(=O)NC(C(=O)NCc3ccco3)C(C)C)cc2s1 (configuration not stated)	0.9	6	0.9	13	-0.18	-0.051
Cc1ccc(/C=C/C(=O)c2ccc(C)cc2)cc1	.	.	.	.	.	-0.46
COc1ccccc1NS(=O)(=O)c1ccc(C(=O)OCC(=O)NCc2ccco2)cc1	0.2	84*	0.2	85*	-1.3	-1.3
N#CC(C(=O)NC1CC1)c1nc2ccccc2nc1N1CCN(C/C=C/c2ccccc2)CC1 (configuration not stated)	1	5	0.6	45	.	-0.65
Cc1ccccc1N(CC(=O)N/N=C/c1ccc(N(C)C)cc1)C(=O)c1ccccc1	0.1	89*	0.1	93*	.	.
CCOc1ccc(S(=O)(=O)Nc2cc(Cl)ccc2O)cc1	0	100*	0	100*	-0.21	-0.75
COc1cccc(CNc2nc3nc(C)cc(=O)n3[nH]2)c1	1.1	-7	1	4	.	-0.15
CCOC(=O)C(Cc1ccccc1)NC(=O)Cn1nnc(-c2ccc(SC)cc2)n1 (configuration not stated)	0.3	67*	0.9	15	.	-0.11
Cc1ccc(C)c(-n2nnnc2Sc2nnnn2-c2ccccc2)c1	.	.	.	.	-2.5	0.74
CCOc1ccc(S(=O)(=O)N2CCN(c3ccccc3)CC2)c2cccnc12	0.6	36	0.4	59*	2.1	0.61
CCOC(=O)Cn1c(CN2CCN(c3cccc(Cl)c3)CC2)nc2c1c(=O)[nH]c(=O)n2C	.	.	.	.	0.12	0.11
COC(=O)c1cn(-c2ccccc2)nc1-c1ccncc1	0.6	37	0.8	22	.	1.8*
COC(=O)c1ccccc1NC(=O)C1CCN(S(C)(=O)=O)CC1	1	2	1.3	-31	1.8	-0.48
Fc1ccc(CSc2nncn2NCc2ccccc2)cc1	.	.	.	.	.	0.83
CC(C)CCN1C(=O)c2ccc(-c3nc4ccccc4c(=O)o3)cc2C1=O	0.8	15	0.7	27	.	-0.014
Cn1c(Cl)cnc1C1CC(=O)c2cc(Cl)ccc2O1 (configuration not stated)	0.2	81*	0.5	46	-0.51	-1.1
CCCCC(c1nnnn1CCOC)N1CCN(C)CC1 (configuration not stated)	.	.	.	.	.	0.063
COC(=O)Cn1c(CN2CCN(c3ccc(F)cc3)CC2)nc2c1c(=O)n(C)c(=O)n2C	0.8	25	0.8	23	-3.2	-0.037
Cc1onc(-c2c(Cl)cccc2Cl)c1C(=O)NCCN1CCOCC1	1.1	-7	1.1	-10	-0.9	-0.27
O=C(Nc1nnc(-c2ccc3c(c2)CCCC3)o1)C1COc2ccccc2O1 (configuration not stated)	1	4	0.9	9	-0.45	0.31
